HPGD inh: blocks human HPGD enzyme activity. actives 4.3% (n = 150,000). AID 894. Potency, µM, inactives show at the highest dose activity change, negative = inhibition, most hits filed as inhibitors. purified HPGD, NADH fluorescence kinetic, PGE2 substrate; active = well fitted inhibition curve with a large enough effect, not every such curve was filed as active; inconclusive = small, poorly fitted or top-dose-only effect, or another doubt; inactive = no such curve, though single readings can be large or run the other way; also: potency is read from the fitted curve at half-maximal effect
Target sequence (P15428 whole entry, looked up): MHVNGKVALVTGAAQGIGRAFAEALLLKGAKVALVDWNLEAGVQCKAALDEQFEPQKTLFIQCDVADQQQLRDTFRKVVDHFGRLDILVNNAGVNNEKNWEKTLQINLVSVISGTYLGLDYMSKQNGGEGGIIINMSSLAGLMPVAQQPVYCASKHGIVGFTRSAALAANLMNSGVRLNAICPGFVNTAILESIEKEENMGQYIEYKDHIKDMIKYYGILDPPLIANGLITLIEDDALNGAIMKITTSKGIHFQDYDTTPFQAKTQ
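20 nM HPGD preincubated 15 min at room temperature with compound in 50 mM Tris-HCl pH 8, 0.01% Tween 20. Started with 1 mM NAD+ and 30 uM prostaglandin E2; NADH fluorescence (360/450 nm) read 5 times over 30-s intervals, last minus first.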
IMPase cell inh: IMPase inhibition in cells; inhibition (IP1 accumulation), % at 46.1 µM; CHO-M1 cells, IP1 accumulation, HTRF TR-FRET ratio; 120,000 tested, under 10 active; P97697; active = well fitted curve in the direction sought with a large enough effect in the signal ratio, not every such curve was filed as active; inconclusive = small, poorly fitted or top-dose-only effect, or a change in a side signal; inactive = no such curve, though single readings can be large or run the other way; the % refers to the signal ratio;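 also: cells stimulated with carbachol in lithium chloride buffer; plate controls were DMSO basal wells for no effect and reference inhibitor wells for full effect; higher means more IMPase inhibition seen as more IP1 and lower FRET ratio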
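Cellular IMPase inhibition is scored as a rise in cytosolic IP1, detected by competitive TR-FRET between d2-labelled IP1 and a europium anti-IP1 antibody. M1-expressing CHO cells were stimulated with carbachol for 30 min at 37C, with lithium (50 mM LiCl) present in the buffer.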
PNC assembly inh: inhibitors of perinucleolar compartment assembly | PC3M PTB-GFP, PNC prevalence imaging, 16 h; hits give low values | actives 3.1% (n = 140,000) | activity change (PNC), negative = inhibition, % at 10 µM | AID 2417;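 active = readout at or below -70, meaning at least 70% loss of cells showing the perinucleolar compartment, a nuclear body marking cancer cells; inconclusive = readout between -30 and a set limit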;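 also: plate controls were DMSO wells for no effect and camptothecin positive control wells for full effect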
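PC3M cells stably expressing PTB-GFP, 750–1000 cells/well, treated 16 h at 37 °C with compound (23 nl of library stock), in duplicate. After paraformaldehyde fixation and Hoechst stain, imaged at 20x; PNC prevalence scored by image analysis.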
ALDH1A1 inh: blocks purified human ALDH1A1 activity | Purified ALDH1A1, NADH fluorescence, propionaldehyde substrate | AID 1030 | P00352 | Potency, µM (doses to about 75.3 µM), without a hit: at the highest dose activity, negative = inhibition, most hits filed as inhibitors | actives 7.3% (n = 220,000); active = well fitted inhibition curve with a large enough effect, not every such curve was filed as active; inconclusive = small, poorly fitted or top-dose-only effect, or another doubt; inactive = no such curve, though single readings can be large or run the other way;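 also: potency is read from the fitted curve at half-maximal effect; plate controls were no enzyme wells and a reference inhibitor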
Target sequence (P00352 whole entry, looked up): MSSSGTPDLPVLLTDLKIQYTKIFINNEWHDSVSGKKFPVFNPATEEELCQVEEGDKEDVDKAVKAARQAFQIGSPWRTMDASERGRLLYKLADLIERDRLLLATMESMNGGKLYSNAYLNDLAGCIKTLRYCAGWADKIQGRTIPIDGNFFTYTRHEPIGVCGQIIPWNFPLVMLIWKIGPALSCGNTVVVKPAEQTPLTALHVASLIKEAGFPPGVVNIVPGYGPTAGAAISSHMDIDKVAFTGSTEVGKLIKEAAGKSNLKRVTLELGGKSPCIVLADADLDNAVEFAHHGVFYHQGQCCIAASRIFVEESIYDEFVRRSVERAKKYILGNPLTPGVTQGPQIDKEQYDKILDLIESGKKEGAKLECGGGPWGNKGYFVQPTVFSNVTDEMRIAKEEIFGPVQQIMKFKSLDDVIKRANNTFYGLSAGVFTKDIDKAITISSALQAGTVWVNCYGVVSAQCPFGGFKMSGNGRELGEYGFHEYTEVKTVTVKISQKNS
IMPase Li cell: cell-permeable IMPase inhibitors with lithium potentiation. CHO-M1 cells, IP1 TR-FRET (IP-One), carbachol + lithium. actives 0.35% (n = 210,000). Potency, µM (highest dose often 59.4 µM), for inactives: at the top dose activity, negative = IMPase inhibition, actives largely listed as inhibitors. AID 1457;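 also: IP1 builds up when IMPase is blocked and the TR-FRET signal falls; potency is read from the fitted curve at half-maximal effect; plate controls were basal vehicle for no effect and high inhibitor control for full effect; nearly all actives have a fitted effect of over 50% in size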
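Concentration–response in CHO-M1 cells, lithium-potentiated; 30 min at 37C. IP1 detected by competitive TR-FRET after 10 min lysis at RT. Hill-fitted AC50.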
12-hLO inh: 12-hLO (ALOX12) enzyme inhibition; P18054; purified 12-hLO, xylenol orange hydroperoxide absorbance; Potency, µM (top dose mostly 57.1 µM), for the others: at the top dose activity change, negative = inhibition, hits mostly inhibitors; actives 0.12% (n = 150,000); AID 1452; also: potency is read from the fitted curve at half-maximal effect; nearly all actives have a fitted effect of over 55% in size
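Hydroperoxide output read as Fe(III)-xylenol orange absorbance, 573-to-405 nm ratio, after 30 min reaction with 40 uM arachidonic acid. Enzyme: 150 nM purified human 12hLO, 15 min compound preincubation; 25 mM Hepes pH 7.0, room temperature.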
* hit, by the source's call; ? = inconclusive; / = no result given; ! = a repeat was not active; [ ] = another dose, or the depositor's remark. Only some compounds are listed: those with a hit (about 11% of all), similar ones and a draw of the others. Unless noted, calls follow the shape of the dose curve; as a rule, active = well fitted curve in the direction sought with a large enough effect; inconclusive = small, poorly fitted or top-dose-only effect, or another doubt; inactive = no such curve, though single readings can be large; an effect the other way counts as inactive or inconclusive. Unless noted, % is scaled to controls: 0 for no effect and ±100 for the full control effect.

SMILES | HPGD inh | IMPase cell inh | PNC assembly inh | ALDH1A1 inh | IMPase Li cell | 12-hLO inh
CC1(C)CC(=O)C2=C(C1)OC(N)=C(C#N)C2c1ccccc1 (stereo unspecified) | -17.4% | 2.9 | 31.2 | 14.1µM* | 8.2%[38.3 µM] | -2.0%
COc1ccccc1CCNC(=O)C1CCCO1 (stereo unspecified) | 17.8µM* | -2.2 | -13.6 | -4.1% | -14.1%[38.3 µM] | 3.5%
O=C1SC(SC(=Nc2ccccc2)Nc2ccccc2)C(=O)N1c1ccccc1 (stereo unspecified) | -12.4% | / | -4.1 | 25.1µM* | -1.0% | 0.2%
COCCN(CC(=O)NCc1ccc2c(c1)OCO2)C(=O)CCC(=O)Nc1nccs1 | -10.2% | -10.4 | -100.0* | 5.6% | 0.6% | 1.6%
O=C(/C=C/c1c[nH]c2ccccc12)c1ccccc1 | 15.8µM* | / | 31.3 | 3.16µM* | 12.4% | -6.8%
N[C@H](COP(=O)(O)O)C(=O)O | / | / | / | ? | -5.2% | /
C[C@@]1(C(=O)O)CCC[C@@H]1C(=O)O | -0.4% | / | / | 5.0%[13.5 µM] | 3.8% | 5.2%[11.4 µM]
COc1cc(/C=C2\SC(=O)N(Cc3ccc(F)cc3)C2=O)cc([N+](=O)[O-])c1O | / | / | / | 0.708µM* | 10.6% | /
Cc1nc2nc(SCC(=O)N3CCOCC3)nn2c(C)c1Cc1c(F)cccc1Cl | 8.91µM* | 1.3 | -0.8 | ? | 16.2%[38.3 µM] | -7.4%
O=C(c1ccc(N2CCCC2=O)cc1)N1CCN(c2ccccc2)CC1 | -2.6% | 2.8 | 35.8 | 8.9% | -24.4%[38.3 µM] | -0.4%
COCCNC(=O)c1cc(Br)ccc1Cl | 22.4µM* | 5.6 | 26.9 | 3.4% | 22.6%[38.3 µM] | 0.1%
O=C(Nc1c(C(=O)Nc2cccc(F)c2)oc2ccccc12)c1ccc2c(c1)OCO2 | ? | 0.6 | 43.3 | ? | 14.1µM* | -19.1%
CC(C)C(=O)Nc1cccc(C(=O)Nc2ccccc2C(=O)O)c1 | -25.8% | -1.3 | 0.4 | -8.6% | 1.8%[38.3 µM] | 1.7%
C=CC(C1=CC(=O)C(OC)=CC1=O)c1ccccc1 (stereo unspecified) | ? | / | / | 22.4µM* | 24.9% | -25.2%
CCCCCCN1N=C(C)C(C(=O)c2ccc(Cl)cc2)C1=O (stereo unspecified) | -4.1% | 1.5 | -2.6 | ? | -22.0%[38.3 µM] | -24.6%
O=C(c1cccc(F)c1)N1CCC2(CCN(Cc3ccncc3)CC2)CC1 | -3.1% | / | / | -4.1% | 7.6% | -2.1%
C[C@H](N)C(=O)OC(C)(C)Cc1ccc(Cl)cc1 | / | -4.2 | / | / | / | -3.7%
N#CCCN(C(=O)c1ccco1)c1ccccc1 | / | 11.1 | 29.9 | -10.7% | / | -2.6%
O=[N+]([O-])c1ccc(Cl)cc1N1CCOCC1 | / | / | / | 5.7% | -0.4% | /
CCN1C(=O)c2cccc3c(S(=O)(=O)Nc4ccncc4)ccc1c23 | ? | -1.2 | 14.3 | ? | -16.7%[38.3 µM] | -3.4%
COc1ccc(NS(=O)(=O)c2ccc(NS(=O)(=O)c3ccc(C)cc3)cc2)nn1 | -12.2% | 3.5 | 18.9 | 12.6µM* | 11.1%[38.3 µM] | -8.6%
O=C(O)CCC(O)=C1S(=O)(=O)OCCOS1(=O)=O | -4.9% | / | / | 8.2%[13.5 µM] | -1.5% | 0.7%[11.4 µM]
O=C(O)CCC(=O)OC[C@@H](NC(=O)C(Cl)Cl)C(O)c1ccc([N+](=O)[O-])cc1 (stereo partly specified) | -1.5% | / | / | -13.9% | 6.8% | -2.7%
CCOC(=O)c1cc(-c2ccccc2)n(CC(=O)Nc2cccc(OC)c2)c1C | -4.7% | / | ? | 9.3% | 11.5% | 2.8%
Cc1ccc2c(c1)N(S(=O)(=O)c1ccc(F)cc1)C(C(C)(C)C)CO2 (stereo unspecified) | 1.4% | 4.9 | -26.5 | 6.5% | -0.8% | -2.0%
SMILES | HPGD inh | IMPase cell inh | PNC assembly inh | ALDH1A1 inh | IMPase Li cell | 12-hLO inh
O=C(O)CCCCCCCCCC(=O)c1cccs1 | 15.8µM* | -4.0 | -5.4 | 9.5% | 7.1%[38.3 µM] | -7.9%
O=C1c2cccc(O)c2C(=O)c2c(O)cccc21 | 35.5µM*! | / | 43.1 | ? | -5.9% | -11.2%
CCOC(=O)Cc1nnc(NC(=O)C2CCCCC2)s1 | / | / | / | -8.7% | -7.0% | /
CCOC(=O)C1CCCN(S(=O)(=O)c2ccccc2)C1 (stereo unspecified) | 0.1% | 2.5 | 17.5 | -6.8% | 17.7%[38.3 µM] | -1.5%
CC(C)C[C@@H](CC(=O)N[C@@H](CCC(=O)O)CC(=O)O)NC(=O)[C@@H]1CNCC[C@H]1NC(=O)C[C@H](CCCN)NC(=O)C[C@H](CO)NC(=O)[C@@H]1CNCC[C@H]1N | -7.6% | / | / | ? | 11.4% | 2.4%
O=C(Nc1ccc(F)c(Cl)c1)c1ccc2c(=O)n3c(nc2c1)CCCCC3 | / | 9.8 | ? | 25.1µM* | / | -6.5%
O=C(c1csnn1)N1CCC2(CC1)CCN(c1cccc(-c3ccccc3)c1)CC2 | -13.0% | / | / | 2.8% | 4.6% | 4.9%
CNc1nc(-c2ccoc2)nc2ccccc12 | / | / | / | ? | -7.7% | /
Cc1csc(NC(=O)C(CC(C)C)NS(=O)(=O)c2ccc3c(c2)oc(=O)n3C)n1 (stereo unspecified) | -14.0% | -1.8 | -81.7* | 1.2% | -2.7%[38.3 µM] | 0.4%
CN(c1ccc(O)cc1)c1nc(-c2ccccc2)cs1 | 15.8µM* | / | ? | 9.1% | 20.2% | -4.9%
CC(CCN)(CCN)[N+](=O)[O-] | -14.1% | / | / | -8.9%[13.5 µM] | 4.6% | 1.8%[11.4 µM]
N#CCCn1c(=O)c(-c2ccc(F)cc2)nc2cnc(Oc3cccc(Cl)c3)nc21 | -18.1% | / | / | ? | 8.91µM* | 5.9%
CCc1cccc(CC)c1NC(=O)CSc1nc2ccc(N3C(=O)C4C(C3=O)[C@H]3C=C[C@@H]4C3)cc2s1 (stereo partly specified) | 20µM* | 2.3 | -24.3 | 17.8µM* | -1.0% | -0.6%
Cc1cc(SCCC(=O)O)nc2ccccc12 | -21.2% | ? | 44.3 | -13.0% | 11.2µM* | 0.8%
O=C(CCc1ccc(S(=O)(=O)N2CCOCC2)cc1)N/N=C/c1ccc(F)cc1F | / | / | / | -9.3% | 10.9% | /
COc1ccc(C(C)=O)cc1COC(=O)CNC(=O)c1ccc(F)cc1 | ? | / | -20.2 | ? | 5.8% | 1.7%
Cc1cc(Cl)cc(Cl)c1CNc1c([N+](=O)[O-])c(=O)oc2ccccc12 | ? | / | -20.7 | 10µM* | 12.5% | 2.2%
CCN(CC)C(=O)c1ccc2c(c1[N+](=O)[O-])C(=O)c1ccccc1C2=O | ? | ? | -81.8* | 9.3% | -2.0% | -0.6%
CC(C)(C)c1cnnn1-c1ccc(C(=O)CCl)cc1 | 14.1µM* | -8.2 | ? | 0.708µM* | -0.4% | -0.7%
CC(=O)OC1CC2C(C)(C)C(O)CCC2(C)C2CC[C@]3(C)C(=CC(=O)OC3c3ccoc3)C12C (stereo partly specified) | 4.3% | / | / | -6.3% | 6.4% | -1.0%
